FEN1 inh – qHTS Assay for the Inhibitors of Human Flap endonuclease 1 (FEN1) | P39748 | Recombinant FEN1 flap cleavage, fluorescence, 15 min | Potency, µM (series often up to 114 µM), inactives show top-dose activity change, negative = inhibition, actives largely listed as inhibitors | hit rate 0.35% among 390,000 | AID 588795, 2011; also: potency is read from the fitted curve at half-maximal effect; nearly all actives have a fitted effect of over 65% in size
Target sequence (P39748 whole entry, looked up): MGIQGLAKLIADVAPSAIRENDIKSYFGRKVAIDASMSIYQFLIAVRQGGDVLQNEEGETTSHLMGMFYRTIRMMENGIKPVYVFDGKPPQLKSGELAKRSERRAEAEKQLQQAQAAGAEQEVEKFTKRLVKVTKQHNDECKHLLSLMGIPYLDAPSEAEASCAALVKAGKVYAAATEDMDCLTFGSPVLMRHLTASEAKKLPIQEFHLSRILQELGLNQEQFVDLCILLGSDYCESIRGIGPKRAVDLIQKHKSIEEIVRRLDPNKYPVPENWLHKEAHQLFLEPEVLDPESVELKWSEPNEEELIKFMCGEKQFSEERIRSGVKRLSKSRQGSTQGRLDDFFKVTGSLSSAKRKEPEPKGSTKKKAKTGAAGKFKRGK
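Concentration–response screening of FEN1 (10 nM): 15 min compound preincubation at room temperature, reaction started with 50 nM substrate and read at 0 and 15 min. Corrected, normalized data were fitted by a four-parameter Hill equation.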
GCN5L2 inh – qHTS Assay for Inhibitors of GCN5L2; Histone acetyltransferase KAT2A (Homo sapiens), Q92830; GCN5L2 HAT assay, ThioGlo1 CoA-SH fluorescence; Potency, µM (series often up to 58.9 µM), for the others: at the highest dose activity change, negative = inhibition, hits mostly inhibitors; hit rate 0.21% among 390,000; also: potency is read from the fitted curve at half-maximal effect
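Titration-based screen in which CoA formation is detected via maleimide probe ThioGlo1 (50uM) turning fluorescent on thiol reaction; substrates H3(1-25) 75uM and acetyl-CoA 70uM, GCN5L2 20nM, 20 min incubation at room temperature.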
RECQ1 inh-1 – qHTS Assay for Inhibitors of RecQ-Like Dna Helicase 1 (RECQ1); RECQ1 DNA unwinding, red fluorescence kinetic read; Potency, µM (series often up to 57.3 µM), without a hit: at the top dose activity, negative = inhibition, hits mostly inhibitors; hit rate 0.54% among 240,000;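 also: potency is read from the fitted curve at half-maximal effect; plate controls were vehicle for no effect and no enzyme for full effect; nearly all actives have a fitted effect of over 30% in size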
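50 nM RECQ1T1 preincubated 15 min with compound in Tris pH 8.0 buffer with MgCl2, DTT, Tween-20 and 2.5 ug/ml poly(dI-dC); started with 200 nM TAMRA/BHQ-2 forked duplex and 2 mM ATP. Unwinding read as fluorescence (525/598 nm), two reads 2 h apart.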
PI5P4K alpha inh – qHTS for Inhibitors of phosphatidylinositol 5-phosphate 4-kinase (PI5P4K); Phosphatidylinositol 5-phosphate 4-kinase type-2 alpha (Homo sapiens), P48426; PI5P4Kalpha enzyme, ADP-Glo luminescence, 60 min; hits give low values; max response, %; hit rate 1.2% among 330,000; AID 652105, 2013; active = max response of -50% or lower; inconclusive = between -30% and -50%; inactive = -30% or higher; also: value at the top dose of about 77 µM
Target sequence (P48426 whole entry, looked up): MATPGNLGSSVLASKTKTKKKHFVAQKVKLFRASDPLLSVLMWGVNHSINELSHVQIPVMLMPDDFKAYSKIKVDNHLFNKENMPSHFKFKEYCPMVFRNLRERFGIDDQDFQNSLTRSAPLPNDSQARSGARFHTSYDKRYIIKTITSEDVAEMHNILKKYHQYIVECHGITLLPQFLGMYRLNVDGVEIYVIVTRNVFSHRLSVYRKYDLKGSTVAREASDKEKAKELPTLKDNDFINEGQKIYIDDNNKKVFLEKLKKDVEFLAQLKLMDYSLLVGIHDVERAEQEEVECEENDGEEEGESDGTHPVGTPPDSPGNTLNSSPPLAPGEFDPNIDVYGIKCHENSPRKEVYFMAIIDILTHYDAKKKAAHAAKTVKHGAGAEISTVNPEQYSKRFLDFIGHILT
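Single end-point luminescence (ADP-Glo) quantified ADP from PI5P4Kalpha turnover; ATP 5 microM final, 1 h at RT, 0.1% CHAPS and 0.28 mM EGTA in HEPES pH 7.4.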
APEX1 inh – qHTS Assay for Inhibitors of the Human Apurinic/apyrimidinic Endonuclease 1 (APE1); hit rate 0.35% among 350,000; DNA repair nuclease/redox regulator APEX1 (Homo sapiens), P27695; recombinant APE1, TAMRA/BHQ-2 abasic DNA cleavage fluorescence; Potency, µM (titrated, usually from 65.8 µM), without a hit: at the top dose activity change, negative = inhibition, hits mostly inhibitors;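 also: potency is read from the fitted curve at half-maximal effect; plate controls were vehicle for no effect and reference inhibitor for full effect; nearly all actives have a fitted effect of over 55% in size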
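Enzyme (0.75 nM final) and test compound are incubated 15 min at room temperature before adding 50 nM quenched THF abasic-site duplex. Cleavage dequenches TAMRA, followed at 525/598 nm over three reads one minute apart.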
BLM inh – qHTS Assay for Inhibitors of Bloom's syndrome helicase (BLM) | Potency, µM (series often up to 56.1 µM), without a hit: at the top dose activity change, negative = inhibition, hits mostly inhibitors | RecQ-like DNA helicase BLM (Homo sapiens), P54132 | recombinant BLM DNA unwinding, fluorescence dequenching | hit rate 0.2% among 350,000 | AID 2528, 2010;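 also: potency is read from the fitted curve at half-maximal effect; plate controls were vehicle for no effect and no enzyme for full effect; nearly all actives have a fitted effect of over 35% in size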
RECQ1 inh conf – Confirmation qHTS Assay for Inhibitors of RecQ-Like Dna Helicase 1 (RECQ1); hit rate 28% among 610; shares compounds with RECQ1 inh-1; Potency, µM (titrated, usually from 229 µM), for the others: at the highest dose activity change, negative = inhibition, most hits filed as inhibitors; RECQ1 helicase DNA unwinding, fluorescence; AID 2708, 2010; also: potency is read from the fitted curve at half-maximal effect; nearly all actives have a fitted effect of over 45% in size
ADP FP counter – Counterscreen for RECQ1 Inhibitors: ADP Fluorescence Polarization Displacement Assay. hit rate 27% among 530. shares compounds with RECQ1 inh-1. AID 2711, 2010. Potency, µM (series often up to 228 µM), without a hit: at the highest dose activity change, negative = inhibition, usual class: inhibitors. ADP fluorescence polarization displacement counterscreen; also: potency is read from the fitted curve at half-maximal effect; nearly all actives have a fitted effect of over 45% in size
RECQ1 inh-2 – Confirmation qHTS Assay for Inhibitors of RecQ-Like Dna Helicase 1 (RECQ1) - Round 2 Cherry Picks; Potency, µM (titrated, usually from 119 µM), for inactives: at the highest dose activity, negative = inhibition, usual class: inhibitors; shares compounds with RECQ1 inh-1; hit rate 15% among 1,100; recombinant RECQ1 DNA unwinding, red fluorescence; also: potency is read from the fitted curve at half-maximal effect; nearly all actives have a fitted effect of over 50% in size
The depositor's hits bear a star; i = inactive; ? = inconclusive; . = no result shown; [ ] = another dose, or the depositor's remark. An excerpt weighted towards active compounds, which were near 1.5% of everything screened. Unless noted, calls follow the shape of the dose curve; as a rule, active = well fitted curve in the direction sought with a large enough effect; inconclusive = small, poorly fitted or top-dose-only effect, or another doubt; inactive = no such curve, though single readings can be large; an effect the other way counts as inactive or inconclusive. Unless noted, % is scaled to controls: 0 for no effect and ±100 for the full control effect.

SMILES | FEN1 inh | GCN5L2 inh | RECQ1 inh-1 | PI5P4K alpha inh | APEX1 inh | BLM inh | RECQ1 inh-2 | others
O=C1N/C(=N/NC(=O)c2cccc3ccccc23)S/C1=C\c1ccccc1OCc1ccccc1 | ? | ? | ? | -55* | 10% | -26% | ?
Cc1c(N2C(=O)CS/C2=N\N=C\c2ccccc2O)c(=O)n(-c2ccccc2)n1C | 0% | -17% | i | . | -7% | -4% | . | RECQ1 inh conf=19%;ADP FP counter=-23%
CCOC(=O)c1ccc2c(c1)C1C=CCC1C(C(=O)OCC)N2 (stereo not drawn) | ? | -9% | . | ? | 11% | -23% | .
O=C(CSc1nnc(CNc2cccc(C(F)(F)F)c2)n1Cc1ccco1)NCc1ccco1 | -8% | 1% | i | -16 | 5% | 4% | .
O=S(=O)(Nc1nc2ccccc2nc1Nc1ccc(N2CCOCC2)cc1)c1cc(Cl)ccc1Cl | -1% | -5% | ? | -3 | -4% | -9% | -12%
O=C(C1COc2ccccc2O1)N1CCc2ccccc21 (stereo not drawn) | 0% | -16% | ? | . | ? | -22% | 13µM*
CC1CCN(S(=O)(=O)c2ccc(NC(=O)N3c4ccccc4Sc4ccccc43)cc2)CC1 | 14% | 2% | -13% | . | 1% | -5% | . | RECQ1 inh conf=-10%;ADP FP counter=42%
O=C(O)CC(SCC(=O)Nc1ccc(S(=O)(=O)N2CCCC2)cc1)C(=O)O (stereo not drawn) | 6% | 3% | i | -1 | -7% | 1% | . | RECQ1 inh conf=2%;ADP FP counter=-9%
O=C(CSc1nnc(-c2ccccc2)o1)c1nnc(-c2ccccc2)o1 | 9% | -13% | ? | -53* | 2% | -17% | -22%
COc1cccc(Nc2ncc3nc(CCc4ccccc4)c(=O)n(CCC#N)c3n2)c1 | . | ? | i | . | 17% | -1% | .
O=C(O)CCC(=O)Nc1nc2nc(-c3ccccc3)cc(-c3ccccc3)n2n1 | 2% | -24% | i | -2 | 25% | -1% | . | RECQ1 inh conf=35µM*;ADP FP counter=?
O=C1NC(=Nc2ccc3ccccc3c2)S/C1=C/c1ccco1 | -8% | ? | ? | -55* | ? | 18µM* | ?
Cc1nc(N2CCN(C)CC2)c2nnn(Cc3ccccc3)c2n1 | 0% | . | . | . | . | . | .
O=S(=O)(c1ccccc1)c1nc(NC2CC2)sc1Cl | 12% | 2% | 40µM* | -4 | 17% | -2% | -5%
c1ccc2c(c1)OCCOCCOCCOCCO2 | . | 11% | -7% | . | -4% | 0% | .
Clc1ccccc1-c1nnc2sc(-c3ccco3)nn12 | -10% | -10% | -5% | -4 | 5% | 2% | .
C=CCN(CC=C)c1ccc(/C=C/c2ccnc3ccccc23)cc1 | -17% | . | . | . | . | . | .
O=C1C(Cl)=C(N2CCCCC2)C(=O)C(Cl)=C1c1cnc(N2CCCCC2)s1 | -2% | -21% | 16µM* | . | 20µM* | 14µM* | . | RECQ1 inh conf=50µM*;ADP FP counter=45µM*
CC(=O)C1=C(C)OC2(O)c3ccccc3C(=O)C12O (stereo not drawn) | 0% | -3% | ? | -3 | ? | -27% | -12%
CSc1nc2ccccc2cc1/C=C(\C#N)c1cccc(Cl)c1 | -11% | ? | 13µM* | 3 | 16% | -3% | -7%
Cc1cn(C2OC(COC(=O)c3ccccc3)C(OC(=O)c3ccccc3)C2OC(=O)c2ccccc2)c(=O)[nH]c1=O (stereo not drawn) | 0% | -5% | i | . | 1% | -6% | .
Cc1cnc(CNc2ncnc3ccc(-c4ccc(N(C)C)cc4)cc23)cn1 | . | -23% | 25µM* | . | -9% | -22% | ?
CC(C)NC(=O)CSc1nc2ccccc2c(=O)n1Cc1ccc(C(=O)NC(C)C)cc1 | 6% | 7% | . | . | . | 0% | .
C=CCN(C(=O)CCc1ccccc1OC)c1nc(-c2ccc(S(C)(=O)=O)cc2)cs1 | 10% | -12% | . | -4 | -6% | -9% | .
CCC(C(=O)Nc1ccccc1OC)n1c(C(=O)OC)cc2ccsc21 (stereo not drawn) | -14% | 2% | 1.4µM* | . | -5% | -11% | -49% | RECQ1 inh conf=?;ADP FP counter=35%[91.9 µM]
SMILES | FEN1 inh | GCN5L2 inh | RECQ1 inh-1 | PI5P4K alpha inh | APEX1 inh | BLM inh | RECQ1 inh-2 | others
O=C(/C=C/c1ccc2c(c1)OCO2)Nc1nc(-c2ccccc2)cs1 | -14% | -26% | 1.4µM* | -3 | 9% | -11% | ? | RECQ1 inh conf=-3%[114 µM];ADP FP counter=6%[91.9 µM]
CCN1/C(=C/c2cccc[n+]2C)Sc2ccc(OC)cc21 | ? | -3% | . | 3 | 14% | 49% | .
COc1ccc(CCn2c3c(c(=O)[nH]c2=S)CN(C)CN3)cc1OC | -15% | . | . | . | . | . | .
CC(C)(C)n1ncc2c(=O)n(Cc3ccc(Cl)c(C(F)(F)F)c3)cnc21 | 0% | . | . | . | -4% | . | .
O=C1C2=CC[C@H]3C(=O)N(C[C@@H]4CCCO4)C(=O)[C@@H]3[C@@H]2[C@H](O)[C@@H]2O[C@H]12 | . | . | 12%[11.5 µM] | . | ? | 2%[12.4 µM] | .
COc1ccccc1-c1nnc(SCC(=O)Nc2nc(-c3ccccc3)cs2)n1C | -6% | -7% | -7% | -6 | 1% | 7% | . | RECQ1 inh conf=0%;ADP FP counter=8%
CC(C)(C)n1ncc2c(=O)n(Cc3cccc(C(F)(F)F)c3)cnc21 | -21% | . | . | . | -4% | . | .
O=S(=O)(c1ccc2c(c1)CCCC2)N1CCN(c2nc(-c3cccs3)nc3ccccc23)CC1 | 3% | . | . | . | . | . | .
CCCCC1=CC2=C(c3ccco3)C(=O)C(C)(OC(=O)c3ccc(OC)cc3)C(=O)C2=CN1Cc1ccc2c(c1)OCO2 (stereo not drawn) | -22% | -16% | ? | -30 | 1%[12.4 µM] | -11%[12.4 µM] | .
Cc1ccc(Nc2ccc(N)cc2S(=O)(=O)O)cc1 | -26% | -4% | ? | -7 | ? | -11% | -11%
O=C(C[N+]1(CCO)CCOCC1)c1cccc2ccccc12 | -10% | . | . | . | . | . | .
